Holding throughout (experiment): DAPPL (digital affinity profiling via proximity ligation, sequencing); 10 mM Tris-HCl pH 7.5, 50 mM NaCl, 1 mM DTT, 4% glycerol, room temperature, 30 min; GST-TFs on glutathione beads, 16-mer random dsDNA library, 0.1% formaldehyde crosslink after washing; high values mean tight binding
Test [1] has as its target T1, FLI1 (Homo sapiens, UniProt Q01543 1-452).
T1 sequence: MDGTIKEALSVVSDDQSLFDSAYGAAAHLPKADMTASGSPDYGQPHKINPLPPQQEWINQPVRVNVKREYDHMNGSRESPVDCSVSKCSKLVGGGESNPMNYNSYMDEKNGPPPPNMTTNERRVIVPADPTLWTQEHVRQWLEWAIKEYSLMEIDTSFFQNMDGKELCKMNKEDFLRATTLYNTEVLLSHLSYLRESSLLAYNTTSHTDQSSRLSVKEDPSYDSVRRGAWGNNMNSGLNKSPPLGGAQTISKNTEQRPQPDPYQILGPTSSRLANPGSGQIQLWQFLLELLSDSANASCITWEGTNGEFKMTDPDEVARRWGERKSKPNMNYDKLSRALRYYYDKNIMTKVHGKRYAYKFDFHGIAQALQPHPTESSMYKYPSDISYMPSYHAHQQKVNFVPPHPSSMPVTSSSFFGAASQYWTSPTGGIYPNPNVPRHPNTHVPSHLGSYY
To be noted: protein: recombinant; tags: N-terminal GST; dsDNA, one strand shown. The procedure, abridged: (§1)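 Binding signal is defined as a hexamer's read frequency for one factor over its frequency for the tag-only sample. To obtain reads, GST-fused human transcription factors were expressed in yeast, captured on glutathione beads, barcoded with DNA and pooled with that sample. Pools met 200 nmole of a 16-mer random double-stranded DNA library in Tris/NaCl/DTT/glycerol buffer for 30 min at room temperature before washing, 0.1% formaldehyde crosslinking, proximity ligation (BsaI/T4 ligase, 1 h, 37 °C), PCR and Illumina NextSeq500 sequencing.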

Test [2] addresses T2, ELK1 (Homo sapiens, UniProt P19419 1-428).
T2 sequence: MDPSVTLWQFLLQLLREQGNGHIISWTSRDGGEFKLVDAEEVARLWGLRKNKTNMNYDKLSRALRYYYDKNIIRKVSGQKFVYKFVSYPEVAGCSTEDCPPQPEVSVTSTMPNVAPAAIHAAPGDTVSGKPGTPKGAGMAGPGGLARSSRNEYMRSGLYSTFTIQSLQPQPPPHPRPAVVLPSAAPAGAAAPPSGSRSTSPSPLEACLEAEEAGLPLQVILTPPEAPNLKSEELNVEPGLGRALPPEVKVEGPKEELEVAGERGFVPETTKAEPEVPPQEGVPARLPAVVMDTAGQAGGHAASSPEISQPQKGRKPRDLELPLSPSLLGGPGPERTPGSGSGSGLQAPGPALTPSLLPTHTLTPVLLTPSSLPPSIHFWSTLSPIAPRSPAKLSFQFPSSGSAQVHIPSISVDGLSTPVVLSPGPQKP
To be noted: protein: recombinant; tags: N-terminal GST; dsDNA, one strand shown. The procedure, abridged: as §1

The target in test [3] is T3, ERG (Homo sapiens, UniProt P11308 1-479).
T3 sequence: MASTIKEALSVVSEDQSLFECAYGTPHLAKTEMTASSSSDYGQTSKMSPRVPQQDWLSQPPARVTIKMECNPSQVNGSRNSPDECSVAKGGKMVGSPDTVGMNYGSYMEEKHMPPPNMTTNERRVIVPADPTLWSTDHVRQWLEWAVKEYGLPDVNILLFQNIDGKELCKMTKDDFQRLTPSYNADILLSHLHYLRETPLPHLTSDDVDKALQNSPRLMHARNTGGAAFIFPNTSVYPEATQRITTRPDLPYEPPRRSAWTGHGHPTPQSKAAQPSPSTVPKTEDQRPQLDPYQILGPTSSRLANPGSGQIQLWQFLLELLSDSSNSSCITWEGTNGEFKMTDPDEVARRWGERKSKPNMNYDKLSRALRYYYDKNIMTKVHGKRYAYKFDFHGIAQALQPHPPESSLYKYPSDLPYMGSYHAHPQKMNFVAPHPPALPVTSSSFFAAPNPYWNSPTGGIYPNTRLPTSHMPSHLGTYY
The note with it: protein: recombinant; tags: N-terminal GST; dsDNA, one strand shown. The procedure, abridged:
as §1

Test [4] has as its target ELF1 (Homo sapiens, UniProt P32519 1-619). To be noted: protein: recombinant; tags: N-terminal GST; dsDNA, one strand shown. The procedure, abridged:
as §1

The target of test [5] is T4, EHF (Homo sapiens, UniProt Q9NZC4 1-300).
T4 sequence: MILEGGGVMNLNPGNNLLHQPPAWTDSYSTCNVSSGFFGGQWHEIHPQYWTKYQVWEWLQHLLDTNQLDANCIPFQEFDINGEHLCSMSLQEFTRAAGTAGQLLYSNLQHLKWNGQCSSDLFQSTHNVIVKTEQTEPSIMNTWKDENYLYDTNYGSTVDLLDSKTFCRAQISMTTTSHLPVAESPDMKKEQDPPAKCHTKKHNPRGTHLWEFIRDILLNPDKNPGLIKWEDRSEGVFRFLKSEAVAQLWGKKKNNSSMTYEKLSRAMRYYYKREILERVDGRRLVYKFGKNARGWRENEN
To be noted: protein: recombinant; tags: N-terminal GST; dsDNA, one strand shown. The procedure, abridged:
as §1

Test [6] has as its target ETV5 (Homo sapiens, UniProt P41161 1-510). To be noted: protein: recombinant; tags: N-terminal GST; dsDNA, one strand shown. Summed up: as §1
Test [7] addresses HSF1 (Homo sapiens, UniProt Q00613 1-529). To be noted: protein: recombinant; tags: N-terminal GST; chain copies: 3; dsDNA, one strand shown. The procedure, abridged:
as §1

Test [8] concerns the target ELF4 (Homo sapiens, UniProt Q99607 1-663). The note with it: protein: recombinant; tags: N-terminal GST; dsDNA, one strand shown. Summed up: as §1
Test [9] addresses T5, ELK4 (Homo sapiens, UniProt P28324-2 1-405).
T5 sequence: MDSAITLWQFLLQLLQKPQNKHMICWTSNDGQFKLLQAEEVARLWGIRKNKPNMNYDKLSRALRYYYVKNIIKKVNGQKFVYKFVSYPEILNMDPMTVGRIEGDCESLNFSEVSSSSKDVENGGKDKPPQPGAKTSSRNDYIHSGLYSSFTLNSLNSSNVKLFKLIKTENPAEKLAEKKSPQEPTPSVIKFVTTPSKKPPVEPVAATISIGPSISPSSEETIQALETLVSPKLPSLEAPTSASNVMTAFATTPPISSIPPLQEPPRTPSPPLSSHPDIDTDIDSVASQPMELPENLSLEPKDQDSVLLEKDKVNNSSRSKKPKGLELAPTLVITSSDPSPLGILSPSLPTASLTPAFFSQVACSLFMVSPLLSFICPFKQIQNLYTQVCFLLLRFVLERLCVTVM
To be noted: protein: recombinant; tags: N-terminal GST; dsDNA, one strand shown. The procedure, abridged:
as §1

Test [10] deals with T6, ETV2 (Homo sapiens, UniProt O00321 1-342).
T6 sequence: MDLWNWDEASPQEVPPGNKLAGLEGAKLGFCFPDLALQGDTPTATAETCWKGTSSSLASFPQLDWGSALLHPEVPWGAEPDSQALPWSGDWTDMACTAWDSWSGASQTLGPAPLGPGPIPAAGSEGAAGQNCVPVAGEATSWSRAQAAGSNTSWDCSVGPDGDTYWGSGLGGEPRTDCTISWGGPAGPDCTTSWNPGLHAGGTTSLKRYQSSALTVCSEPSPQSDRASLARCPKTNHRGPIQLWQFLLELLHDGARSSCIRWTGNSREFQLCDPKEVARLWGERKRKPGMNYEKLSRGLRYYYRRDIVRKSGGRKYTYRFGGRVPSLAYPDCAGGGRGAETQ
To be noted: protein: recombinant; tags: N-terminal GST; dsDNA, one strand shown. Summed up:
as §1

Test [11] addresses CRX (Homo sapiens, UniProt O43186 1-299). The note with it: protein: recombinant; tags: N-terminal GST; dsDNA, one strand shown. The procedure, abridged:
as §1

The target in test [12] is ETV1 (Homo sapiens, UniProt P50549 1-477). To be noted: protein: recombinant; tags: N-terminal GST; dsDNA, one strand shown. The procedure, abridged:
as §1

Test [13] deals with T7, GABPA (Homo sapiens, UniProt Q06546 1-454).
T7 sequence: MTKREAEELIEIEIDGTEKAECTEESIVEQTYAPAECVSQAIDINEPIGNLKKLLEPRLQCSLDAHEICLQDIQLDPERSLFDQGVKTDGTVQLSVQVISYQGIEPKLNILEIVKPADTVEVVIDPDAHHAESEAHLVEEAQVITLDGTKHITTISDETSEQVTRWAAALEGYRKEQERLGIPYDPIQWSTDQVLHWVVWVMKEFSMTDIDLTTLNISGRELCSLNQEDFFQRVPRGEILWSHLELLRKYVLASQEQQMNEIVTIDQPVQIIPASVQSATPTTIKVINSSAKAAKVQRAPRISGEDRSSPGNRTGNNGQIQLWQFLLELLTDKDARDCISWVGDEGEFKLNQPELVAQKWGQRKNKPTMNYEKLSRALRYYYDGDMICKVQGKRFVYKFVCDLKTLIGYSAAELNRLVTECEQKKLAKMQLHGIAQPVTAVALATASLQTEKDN
To be noted: protein: recombinant; tags: N-terminal GST; dsDNA, one strand shown. The procedure, abridged: as §1

The target in test [14] is SPI1 (Homo sapiens, UniProt P17947 1-270). To be noted: protein: recombinant; tags: N-terminal GST; dsDNA, one strand shown. The procedure, abridged: as §1
Test [15] addresses SPIB (Homo sapiens, UniProt Q01892 1-262). The note with it: protein: recombinant; tags: N-terminal GST; dsDNA, one strand shown. The procedure, abridged: as §1
The target in test [16] is T8, FEV (Homo sapiens, UniProt Q99581 1-238).
T8 sequence: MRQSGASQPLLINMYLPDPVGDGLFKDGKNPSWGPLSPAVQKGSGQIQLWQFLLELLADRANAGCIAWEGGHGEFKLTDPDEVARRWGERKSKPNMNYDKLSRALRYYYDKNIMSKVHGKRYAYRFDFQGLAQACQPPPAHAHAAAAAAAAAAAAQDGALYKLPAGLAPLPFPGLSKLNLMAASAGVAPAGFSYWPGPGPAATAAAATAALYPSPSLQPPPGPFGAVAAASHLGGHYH
To be noted: protein: recombinant; tags: N-terminal GST; dsDNA, one strand shown. The procedure, abridged:
as §1

Test [17] addresses T9, ELF3 (Homo sapiens, UniProt P78545 1-371).
T9 sequence: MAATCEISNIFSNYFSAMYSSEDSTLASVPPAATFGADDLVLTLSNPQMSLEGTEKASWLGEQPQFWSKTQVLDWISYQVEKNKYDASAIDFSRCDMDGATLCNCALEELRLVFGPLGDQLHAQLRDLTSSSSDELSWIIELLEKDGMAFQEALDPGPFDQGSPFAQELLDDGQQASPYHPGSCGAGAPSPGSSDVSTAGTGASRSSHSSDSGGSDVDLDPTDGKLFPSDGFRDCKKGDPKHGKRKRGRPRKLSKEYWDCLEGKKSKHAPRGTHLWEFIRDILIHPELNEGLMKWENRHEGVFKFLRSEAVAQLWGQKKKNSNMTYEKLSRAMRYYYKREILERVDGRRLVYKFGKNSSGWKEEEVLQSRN
To be noted: protein: recombinant; tags: N-terminal GST; dsDNA, one strand shown. The procedure, abridged: as §1

Sequence of ELF1 (P32519 whole entry): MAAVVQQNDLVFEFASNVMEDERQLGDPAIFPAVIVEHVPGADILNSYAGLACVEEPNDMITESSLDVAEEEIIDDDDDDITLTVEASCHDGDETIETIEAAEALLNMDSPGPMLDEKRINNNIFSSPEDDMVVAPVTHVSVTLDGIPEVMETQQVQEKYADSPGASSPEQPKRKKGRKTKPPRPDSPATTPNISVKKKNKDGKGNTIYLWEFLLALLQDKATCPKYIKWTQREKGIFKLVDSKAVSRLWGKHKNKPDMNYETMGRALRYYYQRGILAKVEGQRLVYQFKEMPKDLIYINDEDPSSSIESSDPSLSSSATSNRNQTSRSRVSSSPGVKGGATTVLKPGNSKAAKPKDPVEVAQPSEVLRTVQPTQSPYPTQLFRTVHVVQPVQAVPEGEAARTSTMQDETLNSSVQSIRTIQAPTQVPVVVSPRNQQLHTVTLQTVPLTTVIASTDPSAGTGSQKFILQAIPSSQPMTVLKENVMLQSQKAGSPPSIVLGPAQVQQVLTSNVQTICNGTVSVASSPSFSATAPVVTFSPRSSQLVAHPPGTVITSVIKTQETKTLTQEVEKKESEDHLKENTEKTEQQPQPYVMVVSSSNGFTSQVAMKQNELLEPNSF
Sequence of HSF1 (Q00613 whole entry): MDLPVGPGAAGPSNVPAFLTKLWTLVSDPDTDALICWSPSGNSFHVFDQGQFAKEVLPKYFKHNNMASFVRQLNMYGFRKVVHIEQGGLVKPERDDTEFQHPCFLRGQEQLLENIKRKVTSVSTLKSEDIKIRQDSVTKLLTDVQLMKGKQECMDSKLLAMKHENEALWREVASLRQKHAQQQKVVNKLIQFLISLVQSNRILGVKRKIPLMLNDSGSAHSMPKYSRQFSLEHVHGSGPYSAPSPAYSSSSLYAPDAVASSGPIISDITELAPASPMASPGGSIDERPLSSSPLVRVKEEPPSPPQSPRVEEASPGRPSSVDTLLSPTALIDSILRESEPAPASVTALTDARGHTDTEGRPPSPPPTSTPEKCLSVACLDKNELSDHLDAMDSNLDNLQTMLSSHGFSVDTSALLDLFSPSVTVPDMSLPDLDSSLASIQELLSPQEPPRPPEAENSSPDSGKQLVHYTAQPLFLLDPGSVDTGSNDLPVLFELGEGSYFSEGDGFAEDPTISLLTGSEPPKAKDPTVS
Sequence of ELF4 (Q99607 whole entry): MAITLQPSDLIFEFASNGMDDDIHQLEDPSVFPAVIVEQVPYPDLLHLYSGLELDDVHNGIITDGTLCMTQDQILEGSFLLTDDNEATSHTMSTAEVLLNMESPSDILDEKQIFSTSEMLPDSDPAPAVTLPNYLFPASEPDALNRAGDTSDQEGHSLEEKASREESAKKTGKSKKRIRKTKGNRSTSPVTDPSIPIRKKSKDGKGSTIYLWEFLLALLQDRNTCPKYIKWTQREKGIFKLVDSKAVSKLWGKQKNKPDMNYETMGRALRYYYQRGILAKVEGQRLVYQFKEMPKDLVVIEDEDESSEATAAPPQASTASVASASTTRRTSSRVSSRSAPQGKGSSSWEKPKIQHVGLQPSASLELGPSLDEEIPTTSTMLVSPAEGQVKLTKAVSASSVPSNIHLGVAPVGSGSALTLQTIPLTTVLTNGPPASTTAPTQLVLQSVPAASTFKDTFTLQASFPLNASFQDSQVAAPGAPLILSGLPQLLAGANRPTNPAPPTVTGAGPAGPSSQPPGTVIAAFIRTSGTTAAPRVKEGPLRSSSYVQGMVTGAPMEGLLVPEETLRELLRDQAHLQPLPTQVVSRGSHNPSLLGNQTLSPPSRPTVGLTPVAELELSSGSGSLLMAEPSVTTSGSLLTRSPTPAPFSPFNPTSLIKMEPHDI
Sequence of ETV5 (P41161 whole entry): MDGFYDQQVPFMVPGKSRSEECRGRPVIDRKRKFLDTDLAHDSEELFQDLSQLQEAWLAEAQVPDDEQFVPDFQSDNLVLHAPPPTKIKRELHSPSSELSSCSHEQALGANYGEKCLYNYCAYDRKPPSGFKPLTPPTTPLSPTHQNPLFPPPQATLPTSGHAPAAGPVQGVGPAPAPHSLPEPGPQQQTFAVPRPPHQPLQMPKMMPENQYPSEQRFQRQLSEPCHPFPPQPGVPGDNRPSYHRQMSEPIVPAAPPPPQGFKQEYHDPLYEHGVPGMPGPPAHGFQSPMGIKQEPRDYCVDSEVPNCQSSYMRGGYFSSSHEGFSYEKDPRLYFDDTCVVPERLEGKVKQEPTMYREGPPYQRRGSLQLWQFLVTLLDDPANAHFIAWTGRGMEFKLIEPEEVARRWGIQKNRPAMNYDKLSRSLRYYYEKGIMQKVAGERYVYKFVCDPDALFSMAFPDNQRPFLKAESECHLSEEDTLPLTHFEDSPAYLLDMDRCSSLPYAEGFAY
Sequence of CRX (O43186 whole entry): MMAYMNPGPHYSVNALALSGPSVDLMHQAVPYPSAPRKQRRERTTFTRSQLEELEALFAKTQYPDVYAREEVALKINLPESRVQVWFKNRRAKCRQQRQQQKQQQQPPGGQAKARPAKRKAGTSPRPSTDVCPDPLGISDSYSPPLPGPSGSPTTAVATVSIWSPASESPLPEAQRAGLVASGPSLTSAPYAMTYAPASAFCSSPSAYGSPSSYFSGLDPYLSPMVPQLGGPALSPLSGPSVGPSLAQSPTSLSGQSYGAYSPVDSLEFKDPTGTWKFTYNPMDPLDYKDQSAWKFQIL
Sequence of SPIB (Q01892 whole entry): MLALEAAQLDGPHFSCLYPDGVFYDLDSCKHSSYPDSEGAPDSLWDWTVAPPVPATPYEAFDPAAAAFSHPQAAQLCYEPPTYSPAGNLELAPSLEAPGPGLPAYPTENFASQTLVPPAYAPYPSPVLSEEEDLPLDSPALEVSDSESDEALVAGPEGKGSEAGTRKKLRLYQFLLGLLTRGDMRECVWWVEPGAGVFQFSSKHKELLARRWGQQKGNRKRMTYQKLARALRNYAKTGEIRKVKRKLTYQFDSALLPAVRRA
Sequence of ETV1 (P50549 whole entry): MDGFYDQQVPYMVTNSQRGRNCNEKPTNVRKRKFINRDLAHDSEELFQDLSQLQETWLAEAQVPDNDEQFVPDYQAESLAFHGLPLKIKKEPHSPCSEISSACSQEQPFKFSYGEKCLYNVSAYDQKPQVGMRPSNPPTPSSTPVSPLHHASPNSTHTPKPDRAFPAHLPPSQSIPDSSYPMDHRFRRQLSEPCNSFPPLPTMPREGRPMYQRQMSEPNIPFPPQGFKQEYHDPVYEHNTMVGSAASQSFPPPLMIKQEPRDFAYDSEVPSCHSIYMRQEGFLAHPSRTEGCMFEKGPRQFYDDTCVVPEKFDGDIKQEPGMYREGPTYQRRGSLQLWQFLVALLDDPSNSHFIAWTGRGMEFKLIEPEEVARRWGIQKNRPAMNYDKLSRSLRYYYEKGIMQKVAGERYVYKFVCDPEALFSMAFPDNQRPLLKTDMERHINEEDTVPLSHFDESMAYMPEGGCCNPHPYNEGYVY

ACAGAT: the binding signal was 1.02 fold enrichment (6-mer frequency, TF over GST control) in test [1]; 1.1 fold enrichment (6-mer frequency, TF over GST control) in test [2]; 1.07 fold enrichment (6-mer frequency, TF over GST control) in test [3]; 1.02 fold enrichment (6-mer frequency, TF over GST control) in test [4]; 1.03 fold enrichment (6-mer frequency, TF over GST control) in test [5]; 1 fold enrichment (6-mer frequency, TF over GST control) in [6]. Further, the binding signal in test [7] was 1.1 fold enrichment (6-mer frequency, TF over GST control); in test [8], 1.05 fold enrichment (6-mer frequency, TF over GST control); in test [9] it was 1.04 fold enrichment (6-mer frequency, TF over GST control); in test [10] it was 1.05 fold enrichment (6-mer frequency, TF over GST control); in test [11], 1.27 fold enrichment (6-mer frequency, TF over GST control); in test [12], 1.05 fold enrichment (6-mer frequency, TF over GST control).

On to CCAAAT, for which the binding signal in [1] is 1.02 fold enrichment (6-mer frequency, TF over GST control); in test [2] it was 1.1 fold enrichment (6-mer frequency, TF over GST control); in [13], 1.01 fold enrichment (6-mer frequency, TF over GST control); in test [3] it was 1.1 fold enrichment (6-mer frequency, TF over GST control); in [4] it was 1.16 fold enrichment (6-mer frequency, TF over GST control); in [5], 1.05 fold enrichment (6-mer frequency, TF over GST control). Further, the binding signal is 1.09 fold enrichment (6-mer frequency, TF over GST control) in test [14]; 1.04 fold enrichment (6-mer frequency, TF over GST control) in [15]; 1.08 fold enrichment (6-mer frequency, TF over GST control) in test [16]; 1.06 fold enrichment (6-mer frequency, TF over GST control) in [6]; 1.02 fold enrichment (6-mer frequency, TF over GST control) in [7]; 1.17 fold enrichment (6-mer frequency, TF over GST control) in test [8]. Also, the binding signal in [9] was 1.04 fold enrichment (6-mer frequency, TF over GST control); in test [17], 1.11 fold enrichment (6-mer frequency, TF over GST control); in [11], 1.18 fold enrichment (6-mer frequency, TF over GST control).

Values taken from article PMC7862700, “An all-to-all approach to the identification of sequence-specific readers for epigenetic DNA modifications on cytosine”.
